In PubChem BioAssay (NCI) one finds growth data, which are given here for ten compounds.

“And” between values parts separate entries of the source, which are not always exact repeats. Equal entries are not always repeated. The panel holds about 83,000 compounds, 20% with a hit somewhere; the sample as a whole holds those more often.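 In brief: 96-well plates, 48 h treatment, single concentration, percent growth endpoint.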 Values without a mark were called inactive. The source made the active and inactive calls. Rule for the calls: active = growth percent below 10; inactive = the rest.

The assay has as its system OVCAR-8 ovarian. Briefly: NCI-60 one-dose screen, 48 h (100 = growth as untreated, 0 = no growth, -100 = all killed). Conditions: 10 µM unless noted.
Take `NC1=CC(=O)c2cccnc2C1=O`: the growth is -5.58% (active). As for `Cn1c(=O)c2c(nc(Nc3cc(=O)[nH]c(=O)[nH]3)n2Cc2ccccc2)n(C)c1=O`, the growth is 7.39% (active). For the compound `O=C(c1ccc(Nc2nccc(NCCCNc3ccnc4cc(Cl)ccc34)n2)cc1)N1CCCCC1`, the growth is 34%. Consider `COc1c(NC=O)c2c(c([N+](=O)[O-])c1OC)C(=O)OC2`, for which the growth is 101% and 109%. With `COc1ccc(Cl)cc1Nc1nc(C(F)(F)F)ccc1C(=O)N/N=C/c1ccc(N(C)C)cc1` the figure was 99.8%; with `CC1=C2[C@@H](CC1)[C@]1(C)O[C@@](C3CC3)(C[C@H]1OC(=O)CO)[C@H]2OC(=O)/C=C/c1ccccc1`, 8.13% (active). With `CC/C=C\C/C=C\C[C@H](O)C/C=C1/C(=O)C=C[C@@H]1C/C=C\CCCC(=O)OC` the figure was 7.41% (active); with `Cc1[nH]c(C(=O)Nc2nc3ccc(NC(=O)CCN)cc3s2)c(Cl)c1Cl`, 56.1%; with `COc1cc(Cl)cc(-c2nn(C(=O)NS(=O)(=O)c3ccc(Cl)cc3)cc2-c2ccncc2)c1`, 27.5%. As for `C[C@@H]1O[C@@H](O[C@H]2[C@@H](OC(=O)[C@]34CCC(C)(C)C[C@H]3C3=CC[C@@H]5[C@@]6(C)C[C@H](O)[C@H](O[C@@H]7O[C@H](CO)[C@@H](O)[C@H](O)[C@H]7O)[C@@](C)(CO)[C@@H]6CC[C@@]5(C)[C@]3(C)C[C@H]4O)OC[C@@H](O)[C@@H]2O)[C@H](O)[C@H](O[C@@H]2OC[C@@H](O)[C@H](O[C@@H]3OC[C@](O)(CO)[C@H]3O[C@@H]3OC[C@@H](O)[C@H](O)[C@H]3O)[C@H]2O)[C@H]1O[C@@H]1OC[C@](O)(CO)[C@H]1O`, the growth is 98.8%.
